We go through 25 compounds from PubChem BioAssay AID1626 (SRMLSC, 2009).

About 2,000 (0.91%) of roughly 220,000 compounds were called active. Another 2% or so got no clear call; they are omitted. No stated cut-off is given here; in the data, inconclusive means inhibition above about 80% without an active follow-up result; inactive means below that; test concentration not stated here. A selection follows. Measured potencies and affinities stand elsewhere.

This test can be described thus: M. tuberculosis H37Rv growth inhibitors, H37Rv strain (AID 1626).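 Further: bacteria incubated seven days before Alamar blue readout; 0% = bacteria only wells and 100% = bacteria with antibiotic wells.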 Conditions: hits give high values, concentration not given here.
Consider `COC(=O)[C@@H]1C[C@H]1[C@@H](NS(=O)(=O)c1ccccc1)c1ccccc1`, for which the inhibition is -5.22% (inactive). As to `C/C(=N\N=C(/N)SC1CC(=O)N(c2ccccc2)C1=O)c1cccs1` (stereo not given), the inhibition is 3.4% (inactive). Regarding `C/C(=N\N=C(/N)SC1CC(=O)N(c2ccc(Cl)cc2)C1=O)c1cccs1` (stereo not given), the inhibition was 64.5% (inactive). Regarding `CC(O)/C=C/c1ccc2ccccc2n1` (stereo not given), the inhibition was 10.2% (inactive). As to `CN(C(=O)COC(=O)/C=C/c1ccc2ccccc2n1)C1CCS(=O)(=O)C1` (stereo not given), the inhibition is 14.9% (inactive). Consider `COC(=O)CNC(=O)COC(=O)/C=C/c1ccc2ccccc2n1`, for which the inhibition is 61.8% (inactive). To `O=C(O)/C=C/c1ccc2ccccc2n1` belongs -1.78% (inactive); to `COc1cc(NC(=O)C2CC(=O)NC3=C2C(=O)CCC3)cc(OC)c1` (stereo not given), -7.6% (inactive); to `CC(=O)O[C@]1(c2ccccc2)CCN(C)[C@H]2CCCC[C@@H]21`, -5.42% (inactive). Take `Cc1ccc(Cn2nnc3c(=O)n(CC(=O)c4ccccc4)cnc32)cc1`: the inhibition is 4.84% (inactive). The result for `CC(=O)N1C(=O)N(C)C2C1N(C)C(=O)N2C(C)=O` (stereo not given) reads -8.79% (inactive); that for `C=CCOC(=O)C1=C(C)NC(=S)C(C#N)(CC=C)C1c1ccccc1Cl` (stereo not given), -0.05% (inactive); that for `Cc1ccc(S(=O)(=O)/N=C(\N)Nc2nc(C)c3ccccc3n2)cc1`, 9.4% (inactive). To `Cc1ccc2c(C)nc(N/C(N)=N/S(=O)(=O)c3ccc([N+](=O)[O-])cc3)nc2c1` belongs 13% (inactive); to `CCCOc1ccc(N2C(=O)CC(SC(=N)N3N=C(c4ccccc4)CC3c3ccccc3)C2=O)cc1` (stereo not given), 75.6% (inactive). `CCN(CC)S(=O)(=O)c1ccc(NC(=O)C(C)N(c2ccccc2)S(C)(=O)=O)cc1` (stereo not given): the inhibition was -1.18% (inactive). In the case of `COc1ccc(-c2nnc(SCC(=O)NCC3CCCO3)n2C)cc1` (stereo not given), the inhibition is -4.37% (inactive). Consider `Cc1cccc(-c2nsc(SCC(=O)Nc3cc(C)on3)n2)c1`, for which the inhibition was 70.6% (inactive). For `CCc1ccc2nc(-c3cccc(C)c3)nc(SCC(=O)NCC3CCCO3)c2c1` (stereo not given), the inhibition was -13% (inactive). `COc1ccc(-c2nnc3ccc(SCC(=O)NCC4CCCO4)nn23)cc1` (stereo not given): the inhibition is -3.46% (inactive).

With `Cc1cc(NS(=O)(=O)c2ccccc2)n(-c2ccccc2)n1`, the inhibition was -2.44% (inactive). Take `CCC(=O)N1CCc2cc(S(=O)(=O)NCCC(=O)N3CCN(c4ccccn4)CC3)ccc21`: the inhibition was -5.78% (inactive). To `COc1cc(/C=N/NC(=O)COc2ccccc2[N+](=O)[O-])ccc1OC(=O)c1ccco1` belongs 4.21% (inactive). In the case of `Cn1ccnc1SCC(=O)Nc1ccc(Oc2ccccc2)cc1`, the inhibition was 3.6% (inactive). On to `CCCN1CCN(CCCNC(=O)C2CCN(c3nnc(-n4cccc4)s3)CC2)CC1`, for which the inhibition was -6.41% (inactive).
